The list is not random: actives were taken first. Their share in the collection is about 22%.
CYP2C19 act = human CYP2C19 activators, primary screen, biochemical, luminescence; Cytochrome P450 2C19 (Homo sapiens), P33261; recombinant CYP2C19, luciferin-H EGE luminescence; hits give high values; 0 = fully inhibited enzyme, 1 = untreated enzyme; activation factor at 5 µM; 96,000 tested, under 10 active;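 active = activation factor of at least 2 at 5 µM in the primary screen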
Target sequence (P33261 whole entry, looked up): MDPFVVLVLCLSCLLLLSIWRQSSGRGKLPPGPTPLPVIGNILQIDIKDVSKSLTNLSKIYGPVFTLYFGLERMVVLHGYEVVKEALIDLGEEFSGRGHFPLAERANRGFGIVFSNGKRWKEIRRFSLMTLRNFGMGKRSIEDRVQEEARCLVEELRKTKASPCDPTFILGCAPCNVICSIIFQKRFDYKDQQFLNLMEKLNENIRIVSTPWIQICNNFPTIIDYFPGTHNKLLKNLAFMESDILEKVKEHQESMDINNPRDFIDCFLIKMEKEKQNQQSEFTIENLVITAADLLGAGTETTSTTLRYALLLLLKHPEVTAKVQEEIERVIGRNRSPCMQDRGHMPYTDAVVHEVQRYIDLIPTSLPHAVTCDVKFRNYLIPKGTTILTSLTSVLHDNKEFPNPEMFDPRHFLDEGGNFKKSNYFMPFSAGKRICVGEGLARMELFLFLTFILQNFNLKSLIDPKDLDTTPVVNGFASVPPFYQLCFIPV
CYP2C19 inhib = blockers of cytochrome P450 2C19 activity – biochemical, luminescence, ADME assay, primary screen. CYP2C19 Supersomes, luciferin-H EGE luminescence, 30 min. inhibition, % at 5 µM. 96,000 tested, 21% active. AID 778, 2007;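 active = CYP2C19 inhibition above a set limit at 5 µM in the primary screen, cut at about 50% in these data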
CYP2C9 inhib = blockers of cytochrome P450 2C9 activity – biochemical, luminescence, ADME assay, primary screen | P11712 | CYP2C9 Supersomes, luciferin-H conversion | inhibition, % at 5 µM | 96,000 tested, 20% active | AID 777, 2007;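 active = blocking of liver enzyme CYP2C9 beyond about 50% at 5 µM, limit read from the data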
Measles CPE = compounds protecting cells from measles virus cytopathic effect, primary screen, measles RdRp inhibitor project, single point, MLSMR library, absorbance. Measles virus-infected cells, CPE protection. protection (pct of control), % at 4 µM. 140,000 tested, 1.5% active; in the data active = protection mostly above about 24%, no sharp cut-off; inactive = mostly below about 26%
CYP2C9 activ = human CYP2C9 activators, primary screen, biochemical, luminescence | Cytochrome P450 2C9 (Homo sapiens), P11712 | recombinant CYP2C9, luciferin-H conversion; hits give high values; factor 1 = untreated enzyme, 0 = blocked | activation factor at 5 µM | 96,000 tested, 1.4% active | AID 1024, 2008;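 active = activation factor of 2 or more for CYP2C9 at a 5 µM dose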
A number is an active result; - = inactive; . = no result shown.

SMILES | CYP2C19 act | CYP2C19 inhib | CYP2C9 inhib | Measles CPE | CYP2C9 activ
COc1ccc(NC(=O)c2cc(OC)c(OC)c(OC)c2Br)cc1OC | . | . | . | - | .
CCN1c2ccccc2NC2C1C(C(C)=O)C(=O)N2c1ccc(Cl)cc1 (centres undefined) | - | 92 | 79 | - | -
COc1ccc(-c2nnc(SC(C)C(=O)Nc3c(C)n(C)n(-c4ccccc4)c3=O)o2)cc1 (centres undefined) | - | - | - | - | -
CCn1c(C2CC(=O)N(Cc3ccccc3)C2)nc2ccccc21 (centres undefined) | - | 53.0 | - | - | -
CCCC(CCC)C(=O)Nc1c[nH]c(=O)[nH]c1=O | - | - | - | - | -
Cc1ccc(-c2cc(-c3ccccc3C)[nH]n2)c(O)c1 | . | . | . | - | .
Cn1c(CN2CCOCC2)nnc1SCC(=O)NCCc1ccccc1 | - | - | - | - | -
CCOc1cc(C)c(Cl)cc1S(=O)(=O)N(CC)CC | - | 53 | - | - | 2
CCn1nc(C)c(/C=N\NC(=O)c2ccc3c(c2)OCO3)c1C | - | - | - | - | -
CCCC(=O)NCCc1ccc(S(N)(=O)=O)cc1 | - | - | - | - | -
Nc1nncn1C(=O)CCCOc1ccc(Cl)cc1Cl | - | 65 | - | - | -
CCC(C)(C)n1nnnc1C(c1ccc(OC)c(OC)c1)N1CCN(c2ccc(F)cc2)CC1 (centres undefined) | . | . | . | - | .
COc1ccc(OC)c(S(=O)(=O)Nc2ccccc2SC)c1 | . | . | . | - | .
COc1cccc(-c2nnc(NC(=O)c3ccc(S(=O)(=O)N4CC(C)OC(C)C4)cc3)o2)c1 (centres undefined) | - | - | - | - | -
Cc1nnc(SCC(=O)Nc2ccc(Br)cn2)[nH]c1=O | - | - | - | - | -
CCOC(=O)c1ccc(NC(=S)Nc2ccccn2)cc1 | - | - | - | - | -
CC(=O)Nc1cc2c(cc1NC(=O)Cn1nc(-c3ccc4c(c3)OCCO4)ccc1=O)OCCO2 | - | 55 | - | - | -
CC1CCCN(Cc2nc3c(c(=O)n(C)c(=O)n3C)n2CCCc2ccccc2)C1 (centres undefined) | - | - | 62 | - | -
Cn1c(=O)c2c(nc(CN3CCN(C(=O)c4ccco4)CC3)n2CCc2ccccc2)n(C)c1=O | - | - | - | - | -
Cc1ccc(OCC(=O)N(Cc2ccc(N(C)C)cc2)C2CCS(=O)(=O)C2)cc1 (centres undefined) | - | 54 | 68 | - | -
Cc1cc(C(=O)CSc2nc3ccccc3n2C)c(C)n1C | - | - | - | - | 3.4
Cc1ccccc1NC(=S)N(C)Cc1cccs1 | - | 75 | - | - | -
Cc1ccc(SCC(=O)Nc2ccc(-c3nnc(-c4ccco4)o3)cc2)cc1 | - | - | 89.6 | - | -
CC(C)(C)c1ccc(C(=O)NCc2cccnc2)cc1 | - | 59 | 69 | - | -
Cc1ccc(-c2cn(S(=O)(=O)c3cccc4nsnc34)nc2N)cc1 | - | 88.9 | 69.0 | - | -
SMILES | CYP2C19 act | CYP2C19 inhib | CYP2C9 inhib | Measles CPE | CYP2C9 activ
O=C(Cn1cnc2ccccc2c1=O)NCc1ccc2c(c1)OCO2 | - | - | - | - | -
Cc1ccccc1OCc1nnc(SCC(=O)Nc2ccc3nc(SCC(=O)NC(C)(C)C)sc3c2)n1C | - | 53 | 75 | - | -
CCOC(=O)Cn1c(=O)oc2cc(S(=O)(=O)NCCc3ccc(OCC)c(OCC)c3)ccc21 | - | - | 56 | . | -
c1csc(Cn2c(-c3cccs3)nc3ccccc32)c1 | - | 87.2 | 93.7 | - | -
O=C1CCCN1c1ccc(S(=O)(=O)Oc2cccc(Cl)c2)cc1[N+](=O)[O-] | - | 66 | - | - | -
Nc1nc(SCC(=O)NCc2ccccc2)[nH]c(=O)c1NC(=O)c1ccccc1F | . | . | . | - | .
Cc1ccccc1N(CC(=O)NCCc1ccccc1)C(=O)c1ccc(N2CCCC2)nc1 | - | 57 | 95 | - | -
COC(=O)c1ccc(CSc2nnc(-c3c[nH]c4ccccc34)n2-c2ccccc2)cc1 | . | . | . | 54 | .
O=C1CCCc2c1cc(C(=O)Nc1ccc(Cl)cn1)c(=O)n2-c1ccccc1 | - | - | 78 | - | -
COc1ccccc1S(=O)(=O)Cc1ccc(C(=O)NCc2ccc3c(c2)OCO3)o1 | - | 61.0 | 74.6 | - | -
O=C(c1cccc(N2C(=O)C3CC=CCC3C2=O)c1)N1CCN(c2ccccc2)CC1 (centres undefined) | . | . | . | - | .
COc1ccc(-c2csc(N3CCN(C(=O)c4ccco4)CC3)n2)cc1 | - | - | - | - | -
Cc1cc(C2=CC(C)(c3cc(C)oc3C)Nc3nc(C(F)(F)F)nn32)c(C)o1 (centres undefined) | - | - | 87.3 | - | -
Cc1ccc(NC2c3ncccc3C(=O)N2C2CCCCC2)cc1C (centres undefined) | - | - | - | - | -
CC1=C(OC(=O)c2ccccc2)C(C)(C)C(c2ccc(Br)cc2)OC1=O (centres undefined) | - | - | 61 | - | -
Cc1cc(NC(=O)CCC(=O)N(Cc2ccco2)C2(C(=O)NC3CCCCC3)CCN(C)CC2)no1 | - | 74 | - | - | -
CC(=O)N/C(=C/c1ccc2c(c1)OCO2)C(=O)NCCO | . | . | . | - | .
O=C(Nc1ccc(Cl)c(Cl)c1)OCc1cnc(Cl)s1 | - | - | - | - | -
CC(C)c1[nH]nc2c1C(c1ccc(OC(=O)c3ccco3)cc1)C(C#N)=C(N)O2 (centres undefined) | - | 74 | 73 | - | -
COC(=O)c1ccc(CSc2nnc(-c3c[nH]c4ccccc34)n2C)o1 | - | 93 | 78 | - | -
O=C(CN1C(=O)C2C3C=CC(C3)C2C1=O)Nc1nc2ccccc2[nH]1 (centres undefined) | - | - | - | - | -
COC(=O)C1=C(C)Nc2ncnn2C1c1ccc(OCc2ccccc2)cc1 (centres undefined) | - | - | - | - | -
Cc1cc(C)n2c(Nc3ccc4c(c3)OCCO4)c(-c3ccccc3)nc2n1 | - | - | 75.7 | - | -
CCOc1ccc(NC(=O)CCCOc2cc(=O)n(C)c3ccccc23)cc1 | - | - | 70.9 | - | -
CC(C)C(O)(C#CCN1CCCC1)c1ccccc1 (centres undefined) | - | 50 | - | - | -
SMILES | CYP2C19 act | CYP2C19 inhib | CYP2C9 inhib | Measles CPE | CYP2C9 activ
O=C(c1ccc2snnc2c1)N1CCN(c2ccccn2)CC1 | - | 71 | - | - | -
O=S1(=O)CCC(NC(=S)Nc2ccc(Cl)cc2)C1 (centres undefined) | . | . | . | - | .
CCOc1ccccc1Nc1nnc(C)c(=O)[nH]1 | - | - | - | 60 | -
Nc1ccc(S(=O)(=O)Nc2ccccn2)cc1 | . | . | . | - | .
O=C(Nc1sc2c(c1-c1nc3ccccc3[nH]1)CCCC2)C1CCCC1 | - | - | - | - | -
Cc1cc2oc3c(c(=O)c2cc1C)C(c1ccc(C(C)C)cc1)N(CCCN1CCOCC1)C3=O (centres undefined) | . | . | . | - | .
